High-throughput results from PubChem.
CHT inh: inhibitors of human choline transporter CHT. hit rate 0.86% among 310,000. CHT-expressing cells, membrane potential dye, choline response; hits give low values. Q9GZV3. AID 488975. B-score at 10 µM;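 active = B-score over 3 SD under the library average, and starting fluorescence ratio not unusually high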;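 note: choline stimulus applied at its EC90 after an EC20 pre-addition; B-score computed on integrated fluorescence ratio after choline addition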
Target sequence (Q9GZV3 whole entry, looked up): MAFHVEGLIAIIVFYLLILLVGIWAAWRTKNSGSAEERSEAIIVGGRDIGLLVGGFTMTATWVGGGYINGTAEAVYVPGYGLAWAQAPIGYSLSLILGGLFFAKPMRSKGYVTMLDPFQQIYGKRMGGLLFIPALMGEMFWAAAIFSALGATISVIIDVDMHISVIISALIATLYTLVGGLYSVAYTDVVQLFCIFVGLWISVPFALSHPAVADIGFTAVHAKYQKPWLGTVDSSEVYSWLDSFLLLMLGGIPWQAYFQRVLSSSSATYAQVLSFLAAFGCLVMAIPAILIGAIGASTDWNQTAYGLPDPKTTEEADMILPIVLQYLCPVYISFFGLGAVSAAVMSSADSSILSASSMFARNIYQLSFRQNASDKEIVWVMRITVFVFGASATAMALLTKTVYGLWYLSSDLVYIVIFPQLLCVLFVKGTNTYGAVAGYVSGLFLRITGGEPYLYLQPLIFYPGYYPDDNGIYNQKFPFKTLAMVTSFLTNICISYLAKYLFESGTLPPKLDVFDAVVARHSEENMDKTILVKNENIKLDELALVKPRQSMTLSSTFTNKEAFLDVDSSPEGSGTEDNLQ
CHT allo act: human CHT allosteric activation | B-score at 10 µM | AID 488977 | hit rate 0.49% among 310,000 | CHT-expressing cells, membrane potential dye, choline EC20; hits give high values; LV-AA mutant CHT in HEK293 cells;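 active = initial fluorescence not abnormally high and integrated response B-score, plate-corrected, over 3 SD above library mean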
ANO1 activ: activates or potentiates the mouse TMEM16A chloride channel | AID 623877 | HEK293 TMEM16A/YFP-H148Q/I152L, iodide quench fluorescence; hits give low values | B-score at 10 µM | hit rate 0.3% among 340,000 | Q8BHY3;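 active = fluorescence-ratio B-score plate-corrected deviation score at least 3 library SD below zero, with starting fluorescence score within 5 deviations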;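 note: channel opened by trigger with iodide after compound preincubation; score built on the fluorescence ratio of max minus min over baseline; more negative score means more quench and so TMEM16A activation or potentiation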
TMEM16A inh: mouse TMEM16A channel inhibition, primary screen. HEK293 TMEM16A/YFP iodide influx fluorescence, ionomycin. hit rate 1.2% among 310,000. Q8BHY3. normalized B-score (activity score, 25-100; higher = stronger inhibition) at 10 µM;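 active = ratio plate-corrected score three or more library SD toward inhibition, starting fluorescence score within five deviations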;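 note: score derived from kinetic fluorescence span divided by baseline fluorescence per well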
CHT block conf: confirmation of human choline transporter CHT inhibitors | shares compounds with CHT inh | CHT-expressing cells, choline membrane potential dye; LV-to-AA substituted CHT, HEK293 cells | CHT activity remaining % of control (hits give low values), % at 10 µM | hit rate 70% among 2,400;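 active = choline transporter activity left, mean of duplicates at 10 µM, below buffer-only control mean minus 3 SD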;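 note: depolarization triggered by choline at its EC90 following an EC20 pre-addition; 0% = hemicholinium-3 full block and 100% = buffer-only control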
HEK293 CHT ctr: counter-screen for CHT inhibitors: effect in parental HEK293 cells; shares compounds with CHT inh; membrane potential dye, choline response; active = decrease or increase beyond buffer ±3SD; membrane potential ratio readout (active if shifted either direction beyond buffer ±3SD; no single direction) at 10 µM; hit rate 4% among 2,400; AID 493222;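 note: parental cells lack the transporter so any hit is non-specific; ratio is peak minus trough fluorescence over baseline after EC90 choline challenge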
Active calls of the source: *. Only some compounds are listed: those with a hit (about 2.4% of all), similar ones and a draw of the others.

For Cc1cc(C)n2nc(SCc3nnc(SCc4ccccc4)s3)nc2n1 the results were CHT inh -6.1*, CHT allo act inactive, ANO1 activ inactive, TMEM16A inh inactive, CHT block conf inactive and HEK293 CHT ctr inactive.
`Oc1nc(-c2ccc(Cl)cc2)n2ccncc12` gave CHT inh inactive, CHT allo act inactive, ANO1 activ inactive and TMEM16A inh inactive.
NCCCCCc1nnc(SCc2ccc(Cl)c(Cl)c2)o1 was read as CHT inh -5.4*, CHT allo act inactive, ANO1 activ inactive, TMEM16A inh inactive, CHT block conf 30%* and HEK293 CHT ctr inactive.
For CC1(C)CC2CC(C)(CN2c2ncnc3ccccc23)C1 (stereo not given) the results were CHT inh -5.1*, CHT allo act inactive, ANO1 activ inactive, TMEM16A inh inactive, CHT block conf 48%* and HEK293 CHT ctr inactive.
`Cc1ccccc1OC1CCN(C(=O)c2cc(COc3ccccc3)on2)CC1` gave CHT inh inactive, CHT allo act inactive, ANO1 activ inactive and TMEM16A inh inactive.
`Cc1cc(C)c2nc(NNC(=O)c3ccc(S(=O)(=O)N4CC(C)CC(C)C4)cc3)sc2c1` (stereo not given) gave CHT inh inactive, CHT allo act inactive, ANO1 activ inactive and TMEM16A inh inactive.
CCN(CC)S(=O)(=O)c1cc(-c2nnc(-c3ccc(Br)cc3)o2)ccc1Br was read as CHT inh inactive, CHT allo act inactive, ANO1 activ inactive and TMEM16A inh inactive.
C[C@@H](C(=O)N1CCNCC1)n1cc(CCCN=C(N)N)nn1 was read as CHT inh inactive, CHT allo act inactive, ANO1 activ inactive and TMEM16A inh inactive.
Screening CCn1c(COc2ccc(OC)cc2)nc2ccccc21 returned CHT inh -5.2*, CHT allo act inactive, ANO1 activ inactive, TMEM16A inh inactive, CHT block conf inactive and HEK293 CHT ctr inactive.
For CCOC(=O)c1[nH]ncc1CN1CCCC(C(=O)c2ccc(C(C)(C)C)cc2)C1 (stereo not given) the results were CHT inh -8.8*, CHT allo act inactive, ANO1 activ inactive, TMEM16A inh inactive, CHT block conf inactive and HEK293 CHT ctr inactive.
`Cc1ccc(S(=O)(=O)NCC(=O)OCCOc2cccc(Cl)c2)cc1` gave ANO1 activ inactive.
`Cc1cn([C@H](C(=O)NCCCCCCCCCCC(=O)N2CCN(C(=O)OC(C)(C)C)CC2)[C@@H](C)O)nn1` gave CHT inh -6.8*, CHT allo act inactive, ANO1 activ inactive, TMEM16A inh inactive, CHT block conf 60%* and HEK293 CHT ctr inactive.
For Nc1ccc(Cl)c[n+]1Cc1cccc2cccnc12 the results were CHT inh inactive, CHT allo act inactive, ANO1 activ inactive and TMEM16A inh inactive.
`CCN(CCNC(=O)CN1CCN(Cc2ccc(Cl)cc2)C1=O)c1ccccc1` gave CHT inh -6.2*, CHT allo act inactive, ANO1 activ inactive, TMEM16A inh inactive, CHT block conf 66%* and HEK293 CHT ctr inactive.
For O=C(COC(=O)Cc1cccc(C(F)(F)F)c1)NC(=O)NC1CCCC1 the results were ANO1 activ inactive.
For CC(=O)N(C)c1ccc(NC(=O)C(Sc2ccccc2)c2ccccc2)cc1 (stereo not given) the results were CHT inh -5.5*, CHT allo act inactive, ANO1 activ inactive, TMEM16A inh inactive, CHT block conf 65%* and HEK293 CHT ctr inactive.
`CCS(=O)(=O)C1=NN2C(=N)/C(=C\c3ccc(OS(=O)(=O)c4ccccc4)cc3)C(=O)N=C2S1` gave CHT inh -8.7*, CHT allo act inactive, ANO1 activ inactive, TMEM16A inh inactive, CHT block conf 42%* and HEK293 CHT ctr inactive.
CC1=C/C(=N\OS(=O)(=O)c2ccccc2)C(C)=CC1=O was read as CHT inh -6*, CHT allo act inactive, ANO1 activ -6.4*, TMEM16A inh 100*, CHT block conf 50%* and HEK293 CHT ctr inactive.
Screening COCc1cc(C)nc2sc(C(=O)NCCO)c(-n3cccc3)c12 returned CHT inh inactive, CHT allo act inactive, ANO1 activ inactive and TMEM16A inh inactive.
`CCOc1cc(C=NN=C2c3ccccc3-c3ccccc32)ccc1O` gave ANO1 activ inactive.
Screening O=C(COc1ccccc1)N1CCN(c2nnc(-c3ccccc3)c3ccccc23)CC1 returned CHT inh -5.2*, CHT allo act inactive, ANO1 activ inactive, TMEM16A inh inactive, CHT block conf inactive and HEK293 CHT ctr inactive.
Screening CCOC(=O)c1ccc(S(=O)(=O)NNC(=O)c2cccc(N(C)C)c2)cc1 returned CHT inh inactive, CHT allo act inactive, ANO1 activ inactive and TMEM16A inh inactive.
CN(C)c1cccc(C(=O)NN2C(=O)NC3(CCCCC3)C2=O)c1 was read as ANO1 activ inactive.
Screening O=C(Cc1ccccc1)Nc1ccc(Cl)cn1 returned CHT inh inactive, CHT allo act inactive, ANO1 activ inactive and TMEM16A inh inactive.
`O=C1c2ccccc2C(=O)N1CCC1=CCCCC1` gave CHT inh inactive, CHT allo act inactive, ANO1 activ inactive and TMEM16A inh inactive.
Screening COc1ccc(C(=O)CSc2nnc(-c3ccco3)n2C)cc1 returned CHT inh -5.4*, CHT allo act inactive, ANO1 activ inactive, TMEM16A inh inactive, CHT block conf inactive and HEK293 CHT ctr inactive.
For CC(=O)OC(C(=O)NC1CCCCC1)c1ccc(C)cc1 (stereo not given) the results were CHT inh inactive, CHT allo act inactive, ANO1 activ inactive and TMEM16A inh inactive.
For O=C(CCC(=O)N1CCOc2ccc(Cl)cc21)NCc1ccccc1 the results were CHT inh -6.3*, CHT allo act inactive, ANO1 activ inactive, TMEM16A inh inactive, CHT block conf inactive and HEK293 CHT ctr inactive.
